Test results from PubChem BioAssay AID624354 (Sanford-Burnham Center for Chemical Genomics, 2012).
Where “and” joins values, the source holds several entries; their conditions need not be identical. Equal entries are not always repeated. Among all 360,000 compounds or so, about 3,800 (1.1%) were called active. The full list was thinned out, with actives kept by preference. A number with no mark means an inactive call.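 How the source made its calls: active means compounds causing at least 50% loss of cell viability in the single-dose screen, relative to plate controls; inactive means the rest.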

test: viability loss with TRAIL in NB7+C8 cells, primary screen, TRAIL sensitizer project, cell-based, ATPlite luminescence (AID 624354); conditions: at 10 µM, active compounds read high

**Q.** With `CCCCCCCCCCCCn1ccc(=N)cc1` as the compound, how does the inhibition (viability loss, TRAIL sensitization) read?
**A.** Its inhibition (viability loss, TRAIL sensitization) is 62.5% (active).

**Q.** For `COc1ccccc1N1CCN(C(CNC(=O)Oc2ccccc2)c2cccnc2)CC1` (stereo not given), which inhibition (viability loss, TRAIL sensitization) is on record?
**A.** The inhibition (viability loss, TRAIL sensitization) was -5.13%.

**Q.** Which inhibition (viability loss, TRAIL sensitization) does the source give for `C[C@]12CC[C@H](O)C[C@H]1CC[C@@H]1C2CC[C@]2(C)[C@@H](C3=CC(=O)OC3)[C@@H](O)C[C@]12O` (stereo not given in full) here?
**A.** The inhibition (viability loss, TRAIL sensitization) was 48.7%.

**Q.** For `CN1CCc2cc3c(cc2[C@H]1[C@@H]1OC(=O)c2c1ccc1c2OCO1)OCO3`, which inhibition (viability loss, TRAIL sensitization) is on record?
**A.** Its inhibition (viability loss, TRAIL sensitization) is -20.1%.

**Q.** For `Cc1ccc(Cn2c(C)c3cnn(CC(=O)N4CCC5(CC4)OCCO5)c(=O)c3c2C)cc1`, which inhibition (viability loss, TRAIL sensitization) is on record?
**A.** Its inhibition (viability loss, TRAIL sensitization) is 2.81%.

**Q.** With `CNC(=O)O/N=C(\N)Cc1csc2ccccc12` as the compound, how does the inhibition (viability loss, TRAIL sensitization) read?
**A.** Its inhibition (viability loss, TRAIL sensitization) is -3.67%.

**Q.** Which inhibition (viability loss, TRAIL sensitization) does the source give for `CC(=O)OC1C2(CC3N4C(=O)C5(CO)SSC4(CC31O)C(=O)N5C)OC(C)C(C)(C)C2=O` (stereo not given) here?
**A.** The inhibition (viability loss, TRAIL sensitization) was 84.2% (active).

**Q.** With `C=CCN1C(=O)NC(=O)/C(=C/c2ccc(OCC(=O)Nc3ccc(C)cc3)cc2)C1=O` as the compound, how does the inhibition (viability loss, TRAIL sensitization) read?
**A.** The inhibition (viability loss, TRAIL sensitization) was 6.1%.

**Q.** For `O=c1[nH]c(CN2CC=C(c3ccccc3)CC2)nc2scc(-c3cccs3)c12`, which inhibition (viability loss, TRAIL sensitization) is on record?
**A.** The inhibition (viability loss, TRAIL sensitization) was -10.4%.

**Q.** Which inhibition (viability loss, TRAIL sensitization) does the source give for `CCC(=O)c1ccc(OCC(=O)N2CCN(CC(=O)Nc3ccc(C)cc3)CC2)cc1` here?
**A.** The inhibition (viability loss, TRAIL sensitization) was 1.16%.

**Q.** For `Cc1cc2ccccn2c1C(C[N+](=O)[O-])c1c(F)cccc1Cl` (stereo not given), which inhibition (viability loss, TRAIL sensitization) is on record?
**A.** Its inhibition (viability loss, TRAIL sensitization) is -0.261%.

**Q.** For `CCOC(=O)[C@]12Cc3ccccc3[C@H]1N(C1CCCCC1)C(=O)c1cc(OC)ccc12`, which inhibition (viability loss, TRAIL sensitization) is on record?
**A.** Its inhibition (viability loss, TRAIL sensitization) is 79.1% (active).

**Q.** With `O=Cc1cn(Cc2ccc(F)cc2Cl)c2ccccc12` as the compound, how does the inhibition (viability loss, TRAIL sensitization) read?
**A.** Its inhibition (viability loss, TRAIL sensitization) is 17.7%.

**Q.** Which inhibition (viability loss, TRAIL sensitization) does the source give for `CN(C)C(=O)Oc1cc(OC(=O)N(C)C)cc(C(O)CNC(C)(C)C)c1` (stereo not given) here?
**A.** The inhibition (viability loss, TRAIL sensitization) was -5.27% and 5.89%.

**Q.** For `CCC1(CC(C)c2ccccc2)C(=O)NC(=O)NC1=O` (stereo not given), which inhibition (viability loss, TRAIL sensitization) is on record?
**A.** The inhibition (viability loss, TRAIL sensitization) was -15.1%.

**Q.** Which inhibition (viability loss, TRAIL sensitization) does the source give for `C=Cn1ccnc1P(=S)(c1cc(N(CC)CC)ns1)c1nccn1C=C` here?
**A.** The inhibition (viability loss, TRAIL sensitization) was -19.8%.

**Q.** For `Cc1ncoc1C(=O)NCC1=C(c2cccc3ccccc23)C[C@@H]2CC[C@H]1N2Cc1ccco1`, which inhibition (viability loss, TRAIL sensitization) is on record?
**A.** The inhibition (viability loss, TRAIL sensitization) was 14.8%.

**Q.** For `CNC(=O)O/N=C(\N)Cc1csc2ccc(Cl)cc12`, which inhibition (viability loss, TRAIL sensitization) is on record?
**A.** The inhibition (viability loss, TRAIL sensitization) was 70.7% (active).

**Q.** Which inhibition (viability loss, TRAIL sensitization) does the source give for `OC(Cn1c2ccccc2c2ccccc21)C[n+]1ccccc1` (stereo not given) here?
**A.** Its inhibition (viability loss, TRAIL sensitization) is -9.29%.

**Q.** For `CN1C2C=C(N(C(=O)c3ccc(Cl)cc3)c3ccccc3)CC1CC2` (stereo not given), which inhibition (viability loss, TRAIL sensitization) is on record?
**A.** Its inhibition (viability loss, TRAIL sensitization) is -8.37%.

**Q.** For `O=C(O)C1CSC(c2cccnc2)N1` (stereo not given), which inhibition (viability loss, TRAIL sensitization) is on record?
**A.** Its inhibition (viability loss, TRAIL sensitization) is -7.34%.

**Q.** Which inhibition (viability loss, TRAIL sensitization) does the source give for `COC1C(O)C(C)OC(OC2CCC3(C=O)C(CCC4C3CCC3(C)C(C5=CC(=O)OC5)CCC43O)C2)C1O` (stereo not given) here?
**A.** The inhibition (viability loss, TRAIL sensitization) was 74.4% (active).

**Q.** For `C=C(C)C1(CCCC)C(=O)NC(=S)NC1=O`, which inhibition (viability loss, TRAIL sensitization) is on record?
**A.** The inhibition (viability loss, TRAIL sensitization) was 6.23%.

**Q.** Which inhibition (viability loss, TRAIL sensitization) does the source give for `Nc1ccc(Cc2ccc(N)c(Cl)c2)cc1Cl` here?
**A.** The inhibition (viability loss, TRAIL sensitization) was 2.29%.

**Q.** With `CCC(=O)CC(c1ccc([N+](=O)[O-])cc1)c1c(O)c2ccccc2oc1=O` (stereo not given) as the compound, how does the inhibition (viability loss, TRAIL sensitization) read?
**A.** Its inhibition (viability loss, TRAIL sensitization) is 4.29%.

**Q.** For `CCC/C(=N\O)c1c[nH]c2ccccc12`, which inhibition (viability loss, TRAIL sensitization) is on record?
**A.** The inhibition (viability loss, TRAIL sensitization) was -8.01%.

**Q.** For `COc1ccc(-n2c(O)c(C(C)=Nc3ccc4c(c3)CCC4)c(=O)[nH]c2=O)cc1`, which inhibition (viability loss, TRAIL sensitization) is on record?
**A.** The inhibition (viability loss, TRAIL sensitization) was 7.82%.

**Q.** With `CC(C)Nc1nc(Cl)nc(NC(C)C)n1` as the compound, how does the inhibition (viability loss, TRAIL sensitization) read?
**A.** Its inhibition (viability loss, TRAIL sensitization) is -4.77%.

**Q.** With `COc1ccccc1CN1CCN(C(=O)Cc2ccccc2)CC1` as the compound, how does the inhibition (viability loss, TRAIL sensitization) read?
**A.** The inhibition (viability loss, TRAIL sensitization) was -10.1%.

**Q.** Which inhibition (viability loss, TRAIL sensitization) does the source give for `CC1CNCCN1c1ccc(Cl)cc1` (stereo not given) here?
**A.** Its inhibition (viability loss, TRAIL sensitization) is -10.4%.

**Q.** Which inhibition (viability loss, TRAIL sensitization) does the source give for `CCOc1ccc(-c2cc(C)[n+](CCN(CC)CC)c(-c3ccc(OCC)cc3)c2)cc1` here?
**A.** The inhibition (viability loss, TRAIL sensitization) was 64.8% (active).

**Q.** Which inhibition (viability loss, TRAIL sensitization) does the source give for `COc1cccc(-c2nc3ccc(N4CCN(C)CC4)cc3[nH]2)c1` here?
**A.** The inhibition (viability loss, TRAIL sensitization) was 86.3% (active).

**Q.** For `CCN1CCN(Cc2cc(OC)c3c(c2)OCO3)CC1`, which inhibition (viability loss, TRAIL sensitization) is on record?
**A.** The inhibition (viability loss, TRAIL sensitization) was 3.55%.

**Q.** Which inhibition (viability loss, TRAIL sensitization) does the source give for `CCOC(=O)[C@]12Cc3cc(OC)ccc3[C@H]1N(C(C)C)C(=O)c1ccccc12` here?
**A.** Its inhibition (viability loss, TRAIL sensitization) is 39.4%.

**Q.** With `C/C(=N/O)c1ccc2ccc3ccccc3c2c1` as the compound, how does the inhibition (viability loss, TRAIL sensitization) read?
**A.** Its inhibition (viability loss, TRAIL sensitization) is 0.44%.
